# Source: PubChem BioAssay
# Sampled rows, rich in hits. Any-hit rate of the full collection: about 10%.
# MCF10A rerep: A quantitative high throughput screen for small molecules that induce DNA re-replication in MCF 10a normal breast cells; MCF 10A DNA re-replication, Hoechst nuclear intensity, 48 h; Potency, µM (top dose mostly 46.1 µM), inactives show top-dose activity, positive = re-replication, most hits filed as activators; 2.9% of 350,000 active; AID 624296, 2012; note: % of control where 0% means no effect; nearly all actives have a fitted effect of over 50% in size
# KB-3-1 tox: qHTS assay for MDR1-selective chemotherapeutics: Primary screen using the parental adenocarcinoma cell KB-3-1. KB-3-1 viability, CellTiter-Glo ATP luminescence, 72 h. Potency, µM (titrated, usually from 46.1 µM), actives largely listed as cytotoxic. 1.4% of 400,000 active. AID 1347075, 2019; note: % is set by controls: 0 for no effect and ±100 for the full control effect; nearly all actives have a fitted effect of over 60% in size
#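 Parental KB-3-1 adenocarcinoma cells in phenol-red-free DMEM with 10% FBS were pin-treated with compounds at several concentrations, incubated 72 h at 37 °C, and viability read by CellTiter-Glo luminescence; concentration-effect curves were fitted after normalization.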
# RORg inh: qHTS for inhibitors of ROR gamma transcriptional activity; 5.4% of 310,000 active; Drosophila S2 Gal4-RORgamma UAS-luciferase reporter, 20 h; Potency, µM (doses to about 53.6 µM), for the others: at the top dose activity change, negative = inhibition, hits mostly inhibitors; AID 2551, 2010; note: % is set by controls: 0 for no effect and ±100 for the full control effect; nearly all actives have a fitted effect of over 60% in size
# Target sequence (P51450 whole entry, looked up, the tested form may be a part): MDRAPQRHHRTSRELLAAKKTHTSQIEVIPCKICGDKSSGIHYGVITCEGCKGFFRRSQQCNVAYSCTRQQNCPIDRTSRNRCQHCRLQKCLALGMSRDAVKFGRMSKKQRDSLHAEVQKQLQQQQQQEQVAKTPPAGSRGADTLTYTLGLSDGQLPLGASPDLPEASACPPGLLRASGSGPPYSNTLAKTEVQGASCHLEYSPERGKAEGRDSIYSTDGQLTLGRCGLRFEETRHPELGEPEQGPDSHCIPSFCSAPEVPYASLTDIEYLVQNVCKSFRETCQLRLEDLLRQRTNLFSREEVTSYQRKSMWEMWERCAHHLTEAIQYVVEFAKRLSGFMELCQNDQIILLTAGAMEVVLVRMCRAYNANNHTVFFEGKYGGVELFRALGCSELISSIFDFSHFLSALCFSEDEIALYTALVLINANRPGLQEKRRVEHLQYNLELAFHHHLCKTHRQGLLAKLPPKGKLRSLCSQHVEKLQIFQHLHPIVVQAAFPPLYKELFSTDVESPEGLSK
#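 Using a luciferase readout, inhibitors were identified by reduced reporter activity in Drosophila cells coexpressing a copper-inducible Gal4–ROR gamma fusion and UAS-driven Photinus luciferase, incubated 20 hr after 700 uM copper sulfate.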
# KB-V1 MDR tox: qHTS assay for MDR1-selective chemotherapeutics: Primary screen using the drug-selected MDR subline cells KB-V1 | KB-V1 MDR cells viability, CellTiter-Glo, 72 h | 3.4% of 400,000 active | Potency, µM (top dose mostly 46.1 µM), hits mostly cytotoxic; note: % is set by controls: 0 for no effect and ±100 for the full control effect; nearly all actives have a fitted effect of over 60% in size
#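 Readout: CellTiter-Glo luminescence, 10 min after addition. Cells: KB-V1 MDR subline, 72 h at 37 degrees C with compound. Analysis: corrected, normalized data fitted to concentration-effect curves.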
# VP16 counter: VP16 counterscreen qHTS for inhibitors of ROR gamma transcriptional activity; Drosophila S2 Gal4-VP16 UAS-luciferase, luminescence, 20 h; 3.5% of 310,000 active; Potency, µM (series often up to 53.6 µM), inactives show at the top dose activity, negative = inhibition, hits mostly inhibitors; AID 2546, 2010;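 note: Gal4-VP16 expression switched on by copper sulfate through the metallothionein promoter; % is set by controls: 0 for no effect and ±100 for the full control effect; nearly all actives have a fitted effect of over 50% in size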
# SW480 rereplic: A quantitative high throughput screen for small molecules that induce DNA re-replication in SW480 colon adenocarcinoma cells; SW480 DNA re-replication, Hoechst DNA content imaging, 48 h; Potency, µM (highest dose often 46.1 µM), for the others: at the top dose re-replication activation, usual class: activators; 1.8% of 340,000 active; AID 624297, 2012; note: % of control where 0% means no effect; nearly all actives have a fitted effect of over 55% in size
#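 Hoechst fluorescence of nuclei (405 nm excitation, 500-530 nm emission) measured by plate-scanning imager after 48 hr compound exposure at 37 C; re-replication scored as increased number of nuclei with elevated intensity.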
# Starred values were filed as active, the others as inactive; i = inactive; ? = inconclusive; . = no result shown; [ ] = remark or other dose. Calls come from the whole dose curve; as a rule, active = well fitted curve in the direction sought with a large enough effect; inconclusive = small, poorly fitted or top-dose-only effect, or another doubt; inactive = no such curve, though single readings can be large; an effect the other way counts as inactive or inconclusive. Potency is the fitted concentration of half-maximal effect.
SMILES,MCF10A rerep,KB-3-1 tox,RORg inh,KB-V1 MDR tox,VP16 counter,SW480 rereplic
CCOC(=O)c1cccc(NC(=S)NC(=O)c2cccnc2)c1,-12%,i,13µM*,i,?,-9%
O=S(=O)(c1ccccc1Br)N1CCN(c2nc(-c3ccccc3)nc3ccccc23)CC1,.,i,.,i,.,.
CC1CCCC(NCC(O)COC(c2ccc(F)cc2)c2ccc(F)cc2)C1C (stereo unspecified),?,?,?,18µM*,-6%,0%
C=CCNC(=O)/C(C#N)=C/c1cc(Br)ccc1OC,?,i,13µM*,i,?,?
O=C(N=Nc1c(O)n(C2OC(=O)c3ccccc32)c2ccccc12)c1ccc(O)cc1 (stereo unspecified),2%,i,2.8µM*,i,2.8µM*,-11%
Cc1ccc(S(=O)(=O)N2CCN(CC(=O)NC3CCCc4ccccc43)CC2)cc1C (stereo unspecified),19%,?,11%,?,-2%,?
O=C(COc1ccc(C(=O)c2ccccc2)cc1)NC1CCCCCC1,-56%,?,?,10µM*,?,-36%
O=C(O)c1ccc2c3c(ncnc13)-c1ccccc1C2=O,2.3µM*,?,?,i,-18%,?
c1nc(N2CCCC2)c2[nH]cnc2n1,14%,i,-4%,?,-1%,-7%
O=C(Nc1ncccc1O)c1ccc(NS(=O)(=O)c2ccc3[nH]c(=O)[nH]c3c2)cc1,4%,?,.,i,.,16µM*
COc1cc2c(cc1C1NC(=S)NC(C)=C1C(N)=O)CCCC2 (stereo unspecified),2%,i,2.8µM*,i,-2%,?
COc1ccccc1C(=O)NC(=S)N1CCCc2ccccc21,-20%,i,7.9µM*,i,?,9%
Clc1cccc2c1Sc1ccccc1CC2N1CCNCC1 (stereo unspecified),?,?,?,?,?,6%
CO[C@]1(C)C[C@H]2O[C@]1(C)n1c3ccccc3c3c4c(c5c6ccccc6n2c5c31)C(=O)N(C)C4,.,.,-6%,.,0%,.
Cc1nc(N2CCC(C)CC2)c2oc3ccccc3c2n1,?,?,13µM*,21µM*,?,-14%[9.22 µM]
O=C(/C=C\c1ccccc1)Oc1cccc2cccnc12,?,i,1.4µM*,i,3.2µM*,?
CN1CCN(NC(=S)NC(C)(C)CC(C)(C)C)CC1,2%,i,6.3µM*,?,18µM*,-1%
CN(C)c1ccc(/C=C/c2ccc3cc(N)ccc3n2)cc1,.,i,.,i,.,.
COc1cccc2c1OCC(CN1CCN(Cc3ccccc3)C(CCO)C1)=C2 (stereo unspecified),-1%,?,-2%,?,6%,23%
CCOC(=O)c1ccc(NC(=O)c2nc[nH]c2C(=O)N[C@@H](Cc2ccccc2)C(=O)OC(C)(C)C)cc1,-1%,13µM*,2.8µM*,i,7.1µM*,?
COc1ccccc1-c1cc(C(=O)NCc2ccc(F)cc2)no1,?,i,17%,16µM*,-8%,14%
CC(C)(C)c1cc(C(=O)Nc2cccc3ccccc23)ccn1,4%,i,6%,i,10%,-1%
Cc1cccc(/C(N)=N/OC(=O)c2ccc3c(c2)OCO3)c1,-7%,i,10µM*,?,?,-7%
COc1cccc(NC(=O)CN(C)C(=O)c2cc(-c3ccccc3)nc3ccc(C)cc23)c1,?,i,.,i,.,?
CCCC[C@@H]1CN2[C@H](c3ccc(Br)cc3)[C@@H](C)CC[C@H]2C(=O)O1,.,.,-11%[10 µM],.,3%[10 µM],.
CCOC(=O)Cc1ccc(NC(=O)N(Cc2ccc(CC)cc2)Cc2cn[nH]c2-c2ccc(OC)cc2)cc1,.,i,.,?,.,.
CC(C)(C)c1ccc(-c2csc(NNC3=NCCCCC3)n2)cc1,?,i,13µM*,?,?,?
